# High-throughput results from PubChem.
# hcDAF12 agonist = H. contortus DAF-12 nuclear receptor activators, primary screen, cell-based, luminescence, HEK293, lit1-tk-luc reporter | hit rate 1.4% among 370,000 | activation, % at 6.8 µM | HEK293 hcDAF-12 lit1-tk-luc reporter; 0% DMSO, 100% Δ7-dafachronic acid;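 active = activation above the mean of all tested compounds plus 3 SD, cut at about 5.5% in these data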;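 also: 100% = response to 3 µM Δ7-dafachronic acid high control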
# hgDAF-12 ag = H. glycines DAF-12 receptor agonists, primary screen, cell-based, luminescence, HEK293, GAL4 fusion, UAS-luciferase; Nuclear hormone receptor DAF-12 (Heterodera glycines), GAL4 fusion; HEK293 GAL4-hgDAF12 UAS-luciferase reporter, agonist luminescence; normalized to butyrate control; activation, % at 6.8 µM; hit rate 1.8% among 370,000; AID 687014, 2013;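 active = activation above a cutoff set at the mean of all screened compounds plus 3 SD, cut at about 10% in these data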;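 also: 0% = DMSO wells and 100% = sodium butyrate wells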
# DAX1 inh-1 = DAX1 (NR0B1) inhibitors, primary screen, cell-based, HEK293, Gal4-DAX1, luciferase luminescence; Nuclear receptor subfamily 0 group B member 1 (Homo sapiens), P51843; HEK293 Gal4-DAX1 luciferase reporter; inhibition, % at 6.75 µM; hit rate 0.99% among 340,000;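 active = inhibition above the mean over all tested compounds plus 3 SD, cut at about 4.2% in these data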;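 also: 0% = DAX1-transfected cells with DMSO and 100% = empty-vector control cells with DMSO; inhibition shows as a rise in luminescence from relieved DAX1 repression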
# Target sequence (P51843 207-470 limits assumed): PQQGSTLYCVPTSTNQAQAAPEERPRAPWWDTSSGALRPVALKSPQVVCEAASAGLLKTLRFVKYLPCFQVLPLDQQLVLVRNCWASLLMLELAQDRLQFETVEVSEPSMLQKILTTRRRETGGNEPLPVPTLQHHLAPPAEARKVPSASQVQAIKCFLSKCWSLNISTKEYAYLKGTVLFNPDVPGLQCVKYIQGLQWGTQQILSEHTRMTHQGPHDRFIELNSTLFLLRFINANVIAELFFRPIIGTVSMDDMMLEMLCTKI
# DAX1 inh-2 = DAX1 (NR0B1) inhibitors on StAR promoter, primary screen, cell-based, luminescence, SF-1 (NR5A1), full-length DAX-1; AID 652010, 2013; inhibition, % at 6.8 µM; HEK293T StAR-luciferase reporter, SF-1/DAX-1 repression relief; hit rate 1.1% among 370,000;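 active = inhibition above the mean over all tested compounds plus 3 SD, cut at about 3.6% in these data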;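 also: 0% = DAX-1 cells with DMSO and 100% = cells lacking DAX-1 with DMSO; higher inhibition means more luminescence from relief of DAX-1 repression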
# ssDAF12 agonist = S. stercoralis DAF-12 nuclear receptor activators, primary screen, cell-based, luminescence, HEK293, GRIP1 co-expression, lit1-tk-luc; Nuclear hormone receptor DAF-12 (Strongyloides stercoralis); HEK293 ssDAF-12/GRIP1 lit1-tk-luc reporter; % of 3 µM dafachronic acid response; activation, % at 6.8 µM; hit rate 1% among 370,000;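 active = activation above the mean over all tested compounds plus 3 SD, cut at about 0.9% in these data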;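 also: 0% = DMSO-only wells and 100% = 3 µM delta7-dafachronic acid wells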
# DAX1 inh confirm = DAX1 (NR0B1) inhibitors relieving SF-1 repression, confirmation, cell-based, luminescence, HEK293T, full-length DAX-1, SF-1 activated StAR promoter | shares compounds with DAX1 inh-2 | HEK293T StAR-promoter luciferase reporter, SF-1/DAX-1 repression | inhibition, % at 6.8 µM | hit rate 87% among 2,400 | AID 652134, 2013;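 active = inhibition above the average of every tested compound plus 3 SD, cut at about 3.8% in these data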;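 also: 0% = DAX-1 cells with DMSO and 100% = no DAX-1 control cells with DMSO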
# SF1 mutant ctr = StAR reporter signal changes without DAX1, counter-screen for DAX1 inhibitor project, cell-based, luminescence, AF-2 mutant SF-1, transactivation; HEK293 StAR-luciferase, SF-1 AF2 mutant; inhibition, % at 6.8 µM; shares compounds with DAX1 inh-2; hit rate 78% among 2,400;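 active = inhibition above the mean of all tested compounds plus 3 SD, cut at about 3% in these data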;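 also: 0% = DAX-1 transfected cells with DMSO and 100% = cells without DAX-1 with DMSO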
# LXR ag = LXR agonists, Gal4 luciferase reporter, confirmation, counter-screen for hcDAF-12 agonist project, cell-based, luminescence, HEK293, H. contortus campaign; shares compounds with hcDAF12 agonist; 3,400 tested, under 10 active; HEK293 Gal4-LXR tk-luc reporter, 24 h; normalized: DMSO 0%, positive control 100%; activation, % at 6.8 µM;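 active = mean percent activation of the reporter above a cutoff set as the average over tested compounds plus their standard deviation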
# Target sequence (P55055 whole entry, looked up, the tested form may be a part): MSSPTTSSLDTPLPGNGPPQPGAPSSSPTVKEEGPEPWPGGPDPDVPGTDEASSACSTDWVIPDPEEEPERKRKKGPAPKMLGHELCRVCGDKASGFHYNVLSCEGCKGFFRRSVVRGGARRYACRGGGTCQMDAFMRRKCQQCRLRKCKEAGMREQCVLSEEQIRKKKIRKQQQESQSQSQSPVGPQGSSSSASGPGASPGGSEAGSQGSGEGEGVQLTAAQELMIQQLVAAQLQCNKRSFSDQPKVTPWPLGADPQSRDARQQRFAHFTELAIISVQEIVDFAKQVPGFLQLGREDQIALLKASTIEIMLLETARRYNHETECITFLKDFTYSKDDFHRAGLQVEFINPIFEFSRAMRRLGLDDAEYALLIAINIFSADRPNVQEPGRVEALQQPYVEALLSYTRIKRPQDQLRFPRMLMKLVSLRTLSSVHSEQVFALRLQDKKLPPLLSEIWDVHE
# hcDAF12 ag = H. contortus DAF-12 receptor agonists, confirmation, cell-based, luminescence, HEK293, lit1-tk-luc, triplicate; shares compounds with hcDAF12 agonist; activation, % at 6.8 µM; HEK293 hcDAF-12 lit1-tk-luc reporter; % of Δ7-dafachronic acid response; AID 743032, 2013; hit rate 61% among 3,400;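 active = mean activation across triplicate tests above the threshold derived from the earlier primary screen, cut at about 5.5% in these data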;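 also: 0% = DMSO only wells and 100% = 3 µM Δ7-dafachronic acid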
# hgDAF12 conf = H. glycines DAF-12 receptor agonists, confirmation, cell-based, luminescence, HEK293, GAL4-LBD fusion. hit rate 80% among 3,300. AID 743050, 2013. shares compounds with hgDAF-12 ag. activation, % at 6.8 µM. HEK293 GAL4-hgDAF12 luciferase reporter, agonist mode; percent of butyrate response;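 active = mean activation over triplicate wells above the hit cutoff derived from the earlier primary screen, cut at about 11% in these data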;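 also: 0% = DMSO low control and 100% = 2 mM sodium butyrate high control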
# LXR ag 2 = LXR agonists, Gal4 luciferase reporter, confirmation, counter-screen for hgDAF-12 agonist project, cell-based, luminescence, HEK293, H. glycines campaign; AID 743051, 2013; 24 h; shares compounds with hgDAF-12 ag; activation, % at 6.8 µM; 3,300 tested, under 10 active;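 active = mean activation of the triplicate above a set limit carried over from the primary screen, none filed active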
# An asterisk follows results filed as active; / = no result given. Hits are enriched below; roughly 4.1% of the tested compounds scored in any of these assays.
SMILES,hcDAF12 agonist,hgDAF-12 ag,DAX1 inh-1,DAX1 inh-2,ssDAF12 agonist,DAX1 inh confirm,SF1 mutant ctr,hgDAF12 conf,LXR ag 2,others
CCc1ccc(NC(=O)c2onc(C)c2Cl)cc1,17.0*,28.6*,4.5*,7.7*,2.2*,13.2*,11.0*,22.4*,0.8,LXR ag=2.0;hcDAF12 ag=18.0*
O=C(Nc1ccc(F)cc1)OC1CC2CC1[C@H]1CCCCN1C2 (some centres undefined),0.7,-2.6,/,-0.9,-1.4,/,/,/,/,
CC1CCN(C(=O)c2cc(-c3ccccc3O)on2)CC1,6.2*,23.6*,3.5,10.2*,1.1*,12.4*,9.4*,16.6*,0.8,
CCC(=O)Nc1ccc(C(=O)COC(=O)c2nc3nccc(C)n3n2)cc1,2.0,2.5,0.3,-1.2,-1.0,/,/,/,/,
CC(=O)OCC(=O)NCC1CCN(C(=O)C(=O)c2cc3ccccc3o2)CC1,-0.6,-0.3,/,1.0,-1.2,/,/,/,/,
O=C(N/N=C/c1c[nH]c2ccccc12)c1ccc(Cl)cc1,2.9,7.2,2.1,0.6,0.6,/,/,/,/,
CC(=O)Nc1ccc2oc(-c3ccccc3)nc2c1,1.9,15.2*,4.0,5.6*,0.7,12.2*,8.8*,15.1*,0.7,
O=C(CSc1nnc(-c2cccs2)o1)c1ccc2c(c1)OCO2,0.3,-0.5,/,-0.2,-1.5,/,/,/,/,
CCOc1cccc(-c2cnc3cccnn23)c1,1.3,21.0*,/,6.1*,-0.5,7.1*,5.1*,16.0*,0.5,
COc1ccccc1C(=O)O/N=C(\N)c1ccc(Cl)cc1,9.2*,18.1*,2.4,5.0*,1.4*,1.4,2.7,13.8*,0.6,LXR ag=0.8;hcDAF12 ag=6.3*
O=[N+]([O-])c1ccccc1N/N=C\c1ccccc1Cl,0.3,2.5,1.9,1.4,-1.0,/,/,/,/,
O=C(O)CCSc1ncnc2sc(-c3ccccc3)cc12,-5.2,-13.9,-0.2,-1.9,-3.2,/,/,/,/,
Cc1cccc(-c2noc(-c3ccc4c(c3)OCO4)n2)c1,3.5,13.3*,-0.6,4.8*,-0.2,12.8*,5.0*,14.1*,1.2,
COc1ccc(-c2ccc3ccccc3n2)cc1,9.6*,23.7*,-0.7,11.7*,0.9,19.8*,8.7*,17.3*,1.3,LXR ag=1.6;hcDAF12 ag=10.8*
O=C(NCCSc1ccccn1)c1ccc(Cl)cc1Cl,4.3,15.2*,1.3,7.3*,-0.4,10.6*,6.6*,18.3*,1.0,
COc1ccc(CNC(=O)c2cc(-c3ccc(OC)c(OC)c3)on2)cc1,-2.5,-2.0,0.2,-0.7,-0.9,/,/,/,/,
Cc1cccc(NC(=O)[C@H](NC(=O)[C@@H]2Cc3ccccc3CN2)c2ccccc2)c1,4.4,1.4,-0.2,0.1,-0.8,/,/,/,/,
Cc1cc(C(=O)COC(=O)C2=COCCO2)c(C)n1-c1ccc2c(c1)OCO2,0.7,5.1,-1.2,-0.7,-0.7,/,/,/,/,
O=C(c1cc(-c2cccc(O)c2)on1)N1CCOCC1,3.6,15.6*,0.8,8.0*,0.9,13.1*,7.1*,12.0*,0.7,
Cc1ccc(Nc2nc3ccccc3s2)cc1,9.7*,26.4*,2.9,4.7*,2.4*,14.7*,7.3*,23.9*,1.4,LXR ag=1.6;hcDAF12 ag=7.9*
Cn1c2ccc(CC(=O)O)cc2c2cc(CC(=O)O)ccc21,1.0,0.5,0.4,0.4,0.8,/,/,/,/,
Clc1ccc(CSc2nc3ccncc3[nH]2)cc1,5.9*,18.6*,-2.8,8.4*,0.7,12.0*,5.9*,19.4*,0.9,
C[C@H](O)[C@@H]1CN2CCc3c([nH]c4cccc(-c5ccccc5)c34)[C@@H]2C[C@@H]1N(C)C(=O)C1CCCCC1,-3.4,1.0,/,-0.8,-1.4,/,/,/,/,
O=C(Nc1cccc(Cl)c1)Nc1ccccc1C(=O)O,5.2,14.2*,-1.0,4.7*,-0.8,11.1*,7.6*,15.0*,0.6,
Cc1oc(-c2ccccc2)cc1C(=O)Nc1ccccc1,1.5,4.9,-1.5,-0.4,-1.1,/,/,/,/,
SMILES,hcDAF12 agonist,hgDAF-12 ag,DAX1 inh-1,DAX1 inh-2,ssDAF12 agonist,DAX1 inh confirm,SF1 mutant ctr,hgDAF12 conf,LXR ag 2,others
Cc1ccc(/C=C/c2nc3ccccc3c(=O)[nH]2)cc1,8.7*,16.3*,-0.2,5.8*,1.5*,13.5*,4.2*,17.9*,1.2,LXR ag=1.9;hcDAF12 ag=9.4*
COc1ccc(CCc2ccc3ccccc3n2)cc1,3.1,14.2*,1.7,5.7*,-0.5,12.8*,6.8*,11.7*,0.7,
COc1ccccc1NC(CC(=O)c1ccccc1)C(=O)OCC(=O)c1ccc(Br)cc1 (centres undefined),20.5*,23.4*,0.4,7.8*,2.1*,8.9*,-0.7,/,/,LXR ag=2.1;hcDAF12 ag=20.8*
COc1cccc(C(=O)n2ccc3ccc(-c4ccc5ccn(Cc6ccc(C#N)cc6)c5c4)cc32)c1,-0.1,3.0,/,-1.1,-1.3,/,/,/,/,
Fc1ccc(-c2nc3ccc(Cl)cn3c2Cc2ccsc2)cc1,-1.4,8.6,/,0.6,-0.9,/,/,/,/,
C/C(=N\NC1=NCCN1)c1ccc(Cl)cc1,0.1,0.1,0.9,0.2,-1.1,/,/,/,/,
COc1ccc(-c2nc(-c3cccc(C)c3)no2)cc1OC,/,/,0.4,/,/,/,/,/,/,
